Bioassay records from PubChem.
Rows were chosen to be rich in hits. Some 6% of all compounds tested hit in one or more screens of this group.
D1 agonist – agonists of human D1 dopamine receptor; HEK293 T-REx D1 cells, calcium flux, agonist mode; 360,000 tested, 1% active; AID 504660; activation, % at 2 µM; P21728; in the data active means activation above about 30%; further: 0% is about no effect
Target sequence (P21728 whole entry, looked up): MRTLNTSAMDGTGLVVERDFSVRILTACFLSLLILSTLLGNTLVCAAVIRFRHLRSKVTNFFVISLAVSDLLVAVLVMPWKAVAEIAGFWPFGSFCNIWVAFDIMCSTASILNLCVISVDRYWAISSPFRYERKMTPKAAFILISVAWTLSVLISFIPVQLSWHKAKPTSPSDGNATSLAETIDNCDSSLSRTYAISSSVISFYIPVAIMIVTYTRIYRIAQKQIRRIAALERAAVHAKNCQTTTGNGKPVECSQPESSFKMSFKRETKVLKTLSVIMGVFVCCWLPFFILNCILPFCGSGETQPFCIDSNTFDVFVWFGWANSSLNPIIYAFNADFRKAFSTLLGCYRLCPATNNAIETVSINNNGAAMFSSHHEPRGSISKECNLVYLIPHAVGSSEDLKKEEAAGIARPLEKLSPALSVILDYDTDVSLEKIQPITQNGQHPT
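Agonism was scored from calcium flux recorded over 180 s (1 read/s) after pintool compound addition, following a 10-cycle baseline. Cells were inducible force-coupled HEK293 TREx D1, plated overnight at 30 C and loaded with no-wash calcium dye.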
D1 potentiator – enhances dopamine response at the human D1 receptor; P21728; HEK293 TREx D1 cells, calcium flux, dopamine EC20 potentiation; potentiation, % at 10 µM; 360,000 tested, 0.036% active; in the data active means potentiation above about 30%; further: 0% is about no effect
D3 ag – agonists of human D3 dopamine receptor | max activation, % | 410,000 tested, 0.58% active | P35462 | D3R DiscoveRx beta-arrestin cells, luminescence, 90 min | AID 652048; in the data active means max activation above about 30%; further: 0% is about no effect
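Cells at 1500/well, incubated overnight, then treated with pinned compounds (dopamine as control) for 90 min at 37 degrees C. DiscoveRx reagent added for 30 - 60 minutes at room temperature; luminescence read.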
D1 antagonist – antagonists of human D1 dopamine receptor | AID 504652 | activity change, negative = inhibition, % at 10 µM | 360,000 tested, 3.2% active | HEK293 TREx D1 cells, calcium flux, dopamine EC80; stronger effect = lower value; in the data active means activity change below about -30%; further: on the % scale 0 is the no-effect control and ±100 the full control effect
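Calcium flux readout: force-coupled, inducible Hek293 Trex D1 line, cells induced overnight at 30 C with tetracycline, dye-loaded 30–90 min at RT. Antagonism scored against EC80 dopamine challenge given 180 s after compound.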
DRD3 antagonist – blocks the human D3 dopamine receptor; max response, negative = inhibition, %; 360,000 tested, 2.5% active; D3R cells, DiscoveRx beta-arrestin luminescence, antagonist mode; stronger effect = lower value; in the data active means max response below about -50%; inconclusive means no clear call, values can overlap the other calls; further: on the % scale 0 is the no-effect control and ±100 the full control effect
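Cells expressing the human receptor were seeded at 1500 cells/well, incubated overnight at 37 degrees C in 5% CO2, then exposed to library compounds with dopamine controls for 90 minutes at 37 degrees C before luminescent detection.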
Starred values were filed as active, the others as inactive; ? = inconclusive; . = no result given; ! = a repeat was not active.

SMILES	D1 agonist	D1 potentiator	D3 ag	D1 antagonist	DRD3 antagonist
Cc1ccc(C)c(NC(=O)N2CCN(C(=O)c3nsc4ccccc34)CC2)c1	1	-2	-3	-5	.
COc1ccc(CCNC(=O)c2ccc(-n3c(C)cc4c3CCC(C)C4)cc2)cc1OC (centres undefined)	-2	-3	6	5	.
COc1ccc(CN2CCN(C(=O)c3cccc(OC)c3OC)CC2)cc1OC	5	0	0	5	1
O=S(=O)(c1ccc(Cl)cc1)N1CCCCCC1	0	-1	1	4	-10
CCCn1c(=O)c2sccc2n2c(CCCC(=O)NCCOC)nnc12	0	-1	-4	-11	.
CCOc1cc(CN2CCN(C(=O)c3ccco3)CC2)ccc1OC	-2	4	44*	14	?
C/C=C1\NC(=O)[C@H]2CSSCC/C=C/[C@H](CC(=O)N[C@H](C(C)C)C(=O)N2)OC(=O)C(C(C)C)NC1=O (some centres undefined)	.	.	-2	.	.
CCN1CCN(CCNC(=O)C2CCCN(Cc3nc(-c4cccc(Cl)c4)oc3C)C2)CC1 (centres undefined)	1	-6	-1	-39*	-17
CCN(CC)c1ccc(CN(C(=O)Cc2coc3ccc(C)cc23)C2CCS(=O)(=O)C2)cc1 (centres undefined)	3	3	4	51	.
O=[S+]([O-])(c1c(F)cccc1F)N1CCN([S+](=O)([O-])c2cccc3nonc23)CC1	1	-1	.	3	.
COc1ccccc1NC(=O)NCCN1CCN(C(=O)Nc2ccccc2OC)CC1	1	0	1	1	-2
CC1CC(C)(C)Nc2ccc(OC(=O)c3ccco3)cc21 (centres undefined)	12	-7	2	-13	21
O=C(CSc1ccccn1)Nc1ccc(NC(=O)CSc2ccccn2)cc1	0	1	5	-14	5
CCN(CCC(=O)Nc1cc(OC)cc(OC)c1)Cc1ccccc1	10	-15	-7	-19	-67*
COc1ccccc1NC(=O)c1sc2nc3c(c(C(F)(F)F)c2c1N)CN(C(C)=O)CC3	7	-3	1	0	.
COc1ccccc1CCNC(=O)CCCn1c(=O)c2cccn2c2cccnc21	-2	-2	9	-8	.
Cc1sc2ncnc(NCC3CCCO3)c2c1C (centres undefined)	12	-5	5	-30*	19
Cc1ccc(Cl)cc1N1CCN(C(=O)COc2cc(=O)n(C)c3ccccc23)CC1	2	-4	3	-1	.
Cc1cc(Br)ccc1OCCNCc1ccccc1	13	-7	-10	-2	-70*
N#CC(C#N)=C(Nc1ccc(F)cc1)SCc1cccc(F)c1	34*	-12	1	-44*	3
C#C[C@]1(O)CC[C@H]2[C@@H]3CCC4=CC(=O)CC[C@@H]4[C@H]3C(=C)C[C@@]21CC	.	.	-8	.	.
Cc1csc(SCC(=O)NC2CCS(=O)(=O)C2)n1 (centres undefined)	.	.	30*	.	-6
Cc1ccc(C2CC(=O)N3CN(Cc4ccco4)CSC3=C2C#N)cc1 (centres undefined)	1	-4	-1	11	-59*
C=CCn1c(SCC(=O)Nc2sccc2C(N)=O)nc2sc(C)c(C)c2c1=O	4	-5	41*	-6	10
CC(=O)Nc1ccc(S(=O)(=O)NC2CCCCCC2)cc1	5	-3	-10	-7	-3
SMILES	D1 agonist	D1 potentiator	D3 ag	D1 antagonist	DRD3 antagonist
Cc1ccc(Cl)cc1N1CCN(c2ncnc3onc(C)c23)CC1	7	0	-5	-9	.
Cc1ccc(NC(=O)CSc2nc(-c3ccco3)cc(C(F)(F)F)n2)cc1	12	-7	-7	-35*	.
CCCCCCN(CCCCCC)C(=O)Cc1c(-c2ccc(F)cc2)[nH]c2ccccc12	-1	-7	17	-61*	42
COc1cccc(N2CC(NC(=O)c3cc(Cl)ccc3OC)CC2=O)c1 (centres undefined)	-1	-3	3	.	.
Cc1cccc(NC(=O)NC2CCCc3ccccc32)c1 (centres undefined)	2	0	5	-44*	-7
Cn1c(-c2ccc3c(c2)OCO3)cc(=O)c2ccccc21	1	-2	-24	-3	-12
COC(=O)C1=C(C)NC(C)=C(C(=O)OCCN(C)Cc2ccccc2)C1c1cccc([N+](=O)[O-])c1 (centres undefined)	0	-5	-73	-35*	-51*
COc1cc(/C=C/CN2CCC(CO)(CC3CCCCO3)CC2)ccc1O (centres undefined)	2	-4	-53	-2	-67*
COC(=O)[C@]1(Sc2ccc(C)cc2)CC(=O)N[C@@H]1c1ccco1	.	.	-8	.	-69*
CCCCNC(=O)c1ccc(N2CCC3(CC2)OCCO3)c([N+](=O)[O-])c1	2	-6	-12	-50*	4
CC1CCN(CCNC(=O)CCS(=O)(=O)c2ccc(Br)cc2)CC1	1	-6	-14	-43*	-10
Cc1ccc(-c2c[n+](CC(=O)Nc3ccccc3C)c3n2CCC3)cc1	2	-5	-34	-4	-63*
O=C(c1ccccc1)N1CCN(c2ncccn2)CC1	3	-2	3	-2	0
CC(C)N(Cc1ccccc1)C(=O)C1CCCN(c2ncnc3onc(-c4ccc(F)cc4)c23)C1 (centres undefined)	3	-8	8	-7	.
CCOC(=O)c1cc(-c2ccc(C)cc2)n(CCC(=O)Nc2nc3c(C)cccc3s2)c1C	0	-3	7	20	.
CC(C)(C)c1cc(NC(=O)CSc2nnc(N)s2)n(-c2ccccc2)n1	3	4	-8	-35*	0
COc1ccc(Br)cc1C1CC(=O)N2CN(C)CSC2=C1C#N (centres undefined)	3	-8	3	-7	7
CCc1nn(CC(=O)NCCCN2CCN(C)CC2)c(=O)c2cc3occc3n12	2	0	-8	-37*!	-15
O=C(CNC(=O)c1ccc(Cl)cc1)OC(C(=O)Nc1cc(C(F)(F)F)ccc1Cl)c1ccccc1 (centres undefined)	2	5	.	25	.
O=C(CN1C(=O)NC2(CCc3ccccc32)C1=O)c1ccc2c(c1)OCCO2 (centres undefined)	4	1	3	2	14
CCc1ccccc1NC(=O)C1=CC(c2ccc(OC)c(OC)c2)=NS(=O)(=O)N1C	35*!	-2	-4	-12	6
O=C(COc1ccc(Cl)cc1Cl)NNC(=S)NC(=O)c1ccco1	2	4	3	5	11
CCOC(=O)CSc1nc2ccccc2n2cnnc12	4	4	-9	-2	-51*
Cn1cc([N+](=O)[O-])c(C(=O)Nc2nc(-c3ccc(Cl)cc3)cs2)n1	28	3	-4	-48*	0
CCCn1c(CCNc2nc(-c3ccc(Cl)c([N+](=O)[O-])c3)cs2)nc2cc(Cl)c(Cl)cc21	-1	3	-7	0	-2
COCCCn1c(=O)c2sccc2n2c(CCCC(=O)Nc3cc(C)cc(C)c3)nnc12	2	4	1	-5	.
Cc1nc2ccc(-c3ccccc3)cc2o1	1	-3	7	-46*	21
